Tests used:
Assay in all cases: PBM binding z-score (relative to random genomic background probes); higher = stronger binding; sequences stand for … in GC…GCGATTGACAGCGTAGAATGAAGG
[1] = test system: RARb homodimer (NR concentration 270 nM)
How it was run: (§1)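 For binding z-scores, the reference was random background probes on custom Agilent 4×180K protein-binding microarrays. These arrays were incubated 1 h with ligand-free nuclear receptor dimers in PBS pH 7.4, 2% milk, 0.02% Triton X-100, 1 mM DTT, 0.2 mg/mL BSA and 0.4 mg/ml salmon testes DNA. Fluorescence was scanned after antibody detection of each partner (one per run) and regression-normalized.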

[2] = test system: RARg:RXRa (NR concentration 270 nM, RXRa partner concentration 90 nM)
How it was run: as §1

[3] = test system: RARg homodimer (NR concentration 270 nM)
How it was run: as §1

[4] = test system: RXRa DBDmut IVT, anti-RXR (DBD mutation: RXRa K156A/R161A, NR concentration 90 nM)
How it was run: as §1

[5] = test system: RXRa homodimer (NR concentration 180 nM)
How it was run: as §1

[6] = test system: THRa:RXRa (NR concentration 90 nM, RXRa partner concentration 90 nM)
How it was run: as §1

[7] = test system: THRa homodimer (NR concentration 90 nM)
How it was run: as §1

[8] = test system: VDR:RXRa (NR concentration 270 nM, RXRa partner concentration 90 nM)
How it was run: as §1

[9] = test system: VDR homodimer (NR concentration 270 nM)
How it was run: as §1

Sequence | PBM binding z-score [1] | PBM binding z-score [2] | PBM binding z-score [3] | PBM binding z-score [4] | PBM binding z-score [5] | PBM binding z-score [6] | PBM binding z-score [7] | PBM binding z-score [8] | PBM binding z-score [9]
ATCTCTAGGTAAAAGTTCAGTGACTCCCGAGGAT | 2.46 | 2.04 | 2.16 | 0.624 | 1.75 | 1.32 | 0.142 | 1.71 | 1.69
GCTCGGAGGACAAGGTCAAAGCTTTGTCCGTAGA | 3.35 | 4.56 | 4.54 | 1.32 | 4.4 | 3.57 | 2.09 | 3.38 | 2.02
CCTCCTGGGCCAAGGTCATTGATCAGTCAAAGCA | 3.38 | 3.6 | 3.13 | 0.822 | 3.1 | 3.43 | 2.34 | 2.91 | 3.08
ATAGGTAGGTTACATCCGGGTCATTCAGGCTATG | 2.84 | 3.6 | 2.45 | 0.326 | 2.96 | 3.77 | 2.45 | 4.21 | 3.59
ATACCAAGGTGATCGTGAGGTCTTTGATACTAAC | 0.992 | 0.797 | 0.392 | 0.0771 | 0.435 | 2.38 | 1.65 | 0.526 | 0.438
AATACAGGGTCATCGTAAGCCAGAGTACGCACAG | 3.27 | 5.55 | 4.8 | 3.07 | 6.56 | 3.68 | 1.39 | 4.87 | 3.12
AGAATGAGGTTATACGTAAATCAGGGAAGAAAGT | 0.771 | 1.56 | 1.08 | 1.72 | 2.06 | 2.17 | 0.605 | 1.21 | 0.824
GCAACTGGGGCAAAGCAGGTTACCATAAGGTTGG | 1.27 | 0.563 | 0.56 | -0.0375 | 0.648 | 2.78 | 0.101 | 0.361 | -0.248
TCTTGTAGATCAGCAGTTTAAGAAAGCTGGCCAA | -0.447 | -0.29 | -0.416 | 0.659 | -0.0867 | -0.138 | -0.319 | -0.0839 | 0.0603
GCTGCTAGGTCAACTGGTGGTCAGCTAAAGCTCG | 3.61 | 5.52 | 5.36 | 1.53 | 2.88 | 3.02 | 0.794 | 1.64 | 0.0223
GCGACTAGGGCAAAGCAGGTTACCATAAGGTTGG | 0.924 | 0.573 | 1.01 | -0.427 | 0.44 | 2.98 | 0.052 | -0.209 | -0.405
ACTAGCAGGCCAAGCGTCACTCAAGATTAGTCCG | -0.0548 | -0.358 | 0.0982 | -0.131 | -0.281 | -0.489 | -0.737 | -0.477 | -1.26
GCATGTAGATCAAGGTTAAGAAAGACTAAGCTAA | -0.0945 | 0.235 | 0.318 | 0.0216 | 0.645 | 1.26 | -0.345 | 0.22 | -0.573
CTCGAAAGGGCGGTTGAGGTGAGTATACGGATAA | 0.872 | 0.317 | 0.636 | 0.039 | -0.0679 | 4.21 | 1.28 | -0.045 | 0.0137
GCAGACAGGTGAACCGCAGGTAACTCAGGGTGGC | 0.366 | 1.37 | 0.342 | -0.635 | 1.54 | 1.76 | -0.376 | 0.332 | -0.237
GATACATGGTCAGCTAGAGGCCAGAGTATGGAAA | 0.679 | 1.39 | 0.818 | -0.556 | 0.128 | -0.168 | -1.01 | -0.32 | -0.418
CCTAATGGGCCATCAGGTCATTGATATCAACGTT | 2.76 | 2.27 | 2.23 | 0.496 | 1.39 | 3.38 | 2.92 | 2.04 | 1.57
ATCGAAAGGTCGTAGGTGAGTATACCCACCCGAA | 2.79 | 4.48 | 3.9 | 1.21 | 5.28 | 2.5 | 0.0179 | 3.47 | 1.21
GCTAGTTGGTCAGTAAAAGATCACACACCGGTCG | 0.519 | 0.262 | 0.586 | -0.0346 | 0.0545 | -0.299 | -0.336 | -0.204 | -0.296
TAGCCTAGGTCAGATCTGGCCAGTATACGCTATA | 1.82 | 2.73 | 3.49 | -0.24 | 1.3 | 2.57 | -0.423 | 0.166 | -0.751
CGTCGAAGGTCATAGGAGGTCAGTGAAGACAGAT | 5.29 | 6.92 | 7.53 | 3 | 6.64 | 5.27 | 1.39 | 6.76 | 3.45
TCTCGGAGGACGCGAAGGTCAGAGCTTTCCAGAG | 3.03 | 2.26 | 2.1 | 0.401 | 1.67 | 1.84 | 0.0235 | 1.23 | 0.488
AGTCAAAGTTCAGGACGAGGTAACGTATAGCACG | 3.26 | 4.94 | 4.94 | 3.22 | 3.15 | 3.88 | 1.73 | 3.14 | 2.37
CGGAGTAGGTTATGGGGCATTCAGGCAACGGTGA | 1.26 | 0.544 | 0.721 | -0.446 | 0.668 | 0.705 | 0.801 | 0.00597 | 0.416
GGAACGAGGGCATTCGAGTTGCTAGCATGGCGAT | 0.541 | 0.857 | 1.12 | 2.88 | 0.425 | 2.25 | -0.87 | 2.71 | 2.87
ACAATTAGTTGAGACGAGGGCAACCGATAGGTTG | 1.5 | 0.974 | 0.94 | 0.611 | 0.718 | 2.74 | 0.375 | 0.691 | 1.07

Sequence | PBM binding z-score [1] | PBM binding z-score [2] | PBM binding z-score [3] | PBM binding z-score [4] | PBM binding z-score [5] | PBM binding z-score [6] | PBM binding z-score [7] | PBM binding z-score [8] | PBM binding z-score [9]
TCGAGTACGTTAGTCGGGGCATTCAGCCAACATA | 0.0909 | -0.237 | -0.247 | 3.19 | -0.238 | -0.142 | -0.507 | 0.707 | 1.51
TCAGAAAGGTGAAGGTAACTCAGGTACGCAGTCG | 2.08 | 2.32 | 2.52 | 1.64 | 2.41 | 2.01 | 0.472 | 1.35 | 0.477
GCTATTAGTTGAAAGTGCAACCGAATGATTCTCG | 0.667 | 0.42 | 0.38 | 1.14 | 0.575 | 0.147 | -0.293 | 0.133 | 0.388
CGTCCAAGGTCAAGGTCAGTGAGAGAGACTCGAA | 5.4 | 6.7 | 7.4 | 3.75 | 6.25 | 4.31 | 3.35 | 4.84 | 3.5
CCAGACAAGTGAAAGGTAACTCAGTCTGGTACGC | 0.344 | 0.201 | 0.303 | 0.272 | 0.604 | 0.291 | -0.287 | 0.274 | 0.0715
CGTCCAAGGTCAGCAGGACAGTGAAAGCGACGTG | 3.89 | 5.05 | 6.09 | 2.33 | 3.68 | 3.72 | 1.9 | 2.42 | 0.589
GTATATAGGTAATACAAGGTGAAAGTCCGATTGT | 1.06 | 0.647 | 0.697 | 0.401 | 0.751 | 4.18 | 1.48 | 0.822 | 0.367
CGTCCAAGGTCAAGGTCTGTGAAAGAGACTCGAA | 3.88 | 6.09 | 6.55 | 3.21 | 5.2 | 3.83 | 2.46 | 3.73 | 1.78
CACACTAGGTCAAGGTCAAAGTCGGTTTGTGCCA | 4.95 | 6.21 | 6.6 | 3.28 | 5.76 | 4.44 | 4.03 | 5.17 | 4.95
ATCGTAAGGTCGAGGTGAGTATAGAGAAAGGGAA | 2.13 | 3 | 3.23 | 1.49 | 2.55 | 3.43 | 2.18 | 1.99 | 0.892
ATAGAAAGGTCGTGAGGTGAGTATACAGAAAGGC | 3.32 | 4.4 | 4.01 | 1.32 | 5.4 | 3.48 | 1.99 | 3.63 | 1.31
CTCGATAGGTCGTGCTCAGGTGAGTATACCAAAC | 1.07 | 2.26 | 1.2 | 0.506 | 1.29 | 2.86 | 0.582 | 0.637 | 0.0382
TCTTATAGATCAAGCAGGTTAAGAAAGCCTGAGT | 0.27 | 0.242 | 0.136 | 1.03 | 0.704 | 0.558 | -0.379 | 0.894 | 0.389
ACTAGTTGGTCAGCTGAGGCCACACACAATTCGG | 1.35 | 0.493 | 1.14 | 0.0642 | 0.0882 | 3.64 | 1.45 | 0.307 | 0.0276
TCGAGTAGGTTACCAATGGGACATTCAGCTTTCT | -0.0362 | 0.634 | 0.55 | 0.448 | 0.451 | 0.207 | -0.766 | -0.0477 | -0.643
GCTCGGAGGACAAGGTCAGATCTTTGTCCGTAGA | 3.06 | 3.19 | 3.28 | 0.628 | 2.46 | 3.17 | 1.58 | 1.61 | 0.872
TCATATAGGTAATACAGTTGAAAGTCGGCATCTA | 0.353 | 0.792 | 0.493 | 1.96 | 1.26 | 0.327 | 0.576 | 1.63 | 0.467
TCAGACAGGTGAGGGTAACTCAGGTACGCAGTCG | 0.992 | 0.551 | 0.485 | 0.971 | 0.746 | 2.35 | 0.442 | 0.677 | 0.115
TAGCCTAGGTCATGCGCGCCAGTATAGTGTCGGC | 3.06 | 4.02 | 4.19 | 0.635 | 3.16 | 3.17 | 1.27 | 2.05 | 0.448
GCAGATAGGTGAAACGCAGGTAACTCAGGGTGGC | 0.000492 | 0.873 | 0.288 | -0.635 | 0.592 | 1.32 | -0.559 | -0.534 | -0.593
CGTCCAAGGTCAATGCTTGGTCAGTGAAAGCATT | 4.25 | 6.01 | 6.27 | 3.51 | 4.89 | 3.82 | 2.24 | 3.69 | 2.49
GATACAGGGTCAGCTAGAGGCCAGAATATGGAAA | 3.01 | 6.5 | 4.78 | 1.32 | 4.12 | 3.04 | 0.498 | 3.19 | 1
ATCGAAAGGTCGAAGGTGAGTAAACCCACCCGAA | 2.45 | 4.43 | 3.92 | 1.23 | 4.9 | 2.15 | 0.0401 | 2.84 | 1.17
TGACCAAGGTGAAGGTCGTTGATCCCTCTGTAGA | 1.87 | 1.64 | 1.25 | -0.322 | 1.84 | 2.37 | 0.58 | 1.43 | 0.744
ATCTCTAGGTAAGACTCAGTTCAATGAAGAACGC | 0.915 | 0.919 | 0.623 | 0.822 | 0.539 | 1.29 | 0.873 | 1.07 | 2.32
CCTAGCAGGCCAGCGTCACTCAAGCATTTCGCTT | -0.555 | -0.553 | -0.578 | -0.0144 | -0.744 | -0.634 | -0.783 | -0.645 | -0.635

Reference: the supplement of paper PMC6555819
